Results with a measured potency or affinity are listed apart. Results filed as inconclusive are left out. Calls of active or inactive are those of the source.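 The calls were made as follows, unless noted: active = falling signal with fitted half-maximal potency no higher than twice the top valid tested dose; inconclusive = poor fit quality, or flat fit spanning -70% to -30%; inactive = potency over limit, rising signal, or flat fit inside 30%.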
Legend:
[1] = fungal growth arrest, C. neoformans – Alamar Blue, cherry-picks, dose response (AID 686998)
[2] = C. neoformans lysis by adenylate kinase leakage – AK release luminescence, cherry-picks, dose response (AID 687000;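 active = fitted dose curve reaches 40% lysis signal rise at or below the highest valid concentration tested for that sample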;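 also: luminescent detection of adenylate kinase leaking from lysed yeast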)
[3] = viability loss in HepG2 hepatoma cells – cell-based, cherry-picks, set 2, cytotoxicity control, dose response (AID 687002;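 active = a dose-response fit showing signal loss, with half-maximal concentration no higher than twice the top tested dose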)
[4] = viability loss in HeLa cells – cell-based, ATP luminescence, cherry-pick samples, cytotoxicity control, dose response (AID 687004;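 active = a fitted half-maximal concentration no higher than twice the top valid tested dose, with signal falling as cells die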)

Measured: outcome

C[C@@H]1CN([C@H](C)CO)C(=O)c2cc(NC(=O)Nc3cccc4ccccc34)ccc2O[C@H]1CN(C)C(=O)Nc1ccc(C(F)(F)F)cc1
inactive: [1] | [2] | [3] | [4]

CCS(CC)=NS(=O)(=O)c1ccc(NC(C)=O)cc1
inactive: [1] | [2] | [3] | [4]

O=C(C[C@H]1CC[C@H]2[C@@H](COC[C@@H](O)CN2C(=O)c2ccc(F)cc2)O1)N1CCOCC1
inactive: [1] | [2] | [3] | [4]

O=C(NCCc1ccccc1)[C@H]1[C@H](CO)[C@H]2Cn3c(cccc3=O)[C@@H]1N2C(=O)C1CCC1
inactive: [1] | [2] | [3] | [4]

O=C(NC1CCCC1)N1CCCCN2[C@H](CO)[C@H](c3ccc(-c4cncnc4)cc3)[C@@H]2C1
inactive: [1] | [2] | [3] | [4]

CCNC(=O)Nc1ccc2c(c1)C(=O)N(C)[C@@H]1CC[C@H](CC(=O)N[C@@H](C)c3ccccc3)O[C@@H]1CO2
inactive: [1] | [2] | [3] | [4]

C[C@@H]1CN([C@@H](C)CO)C(=O)c2cccc(NC(=O)C3CC3)c2O[C@@H]1CN(C)C
inactive: [1] | [2] | [3] | [4]

CO[C@@H]1CN(C)C(=O)c2ccc(NC(=O)NC(C)C)cc2OC[C@H](C)NC[C@@H]1C
inactive: [1] | [2] | [3] | [4]

C[C@@H]1CCCCO[C@@H](CN(C)S(=O)(=O)c2ccccc2)[C@H](C)CN([C@@H](C)CO)C(=O)c2cc(NC(=O)Nc3ccc(F)cc3)ccc2O1
inactive: [1] | [2] | [3] | [4]

CO[C@H]1CC[C@@H]2CCOc3c(C#N)cccc3C(=O)N(C)C[C@H](OC)[C@@H](C)C(=O)N(C)C[C@@H]1O2
inactive: [1] | [2] | [3] | [4]

Cc1noc(C)c1S(=O)(=O)Nc1ccc2c(c1)C(=O)N([C@H](C)CO)C[C@H](C)[C@H](CN(C)Cc1ccncc1)O2
inactive: [1] | [2] | [3] | [4]

CC(=O)N1CCN(c2ccc(NC(=S)NC(=O)c3ccc(C)c([N+](=O)[O-])c3)cc2)CC1
inactive: [1] | [2] | [3] | [4]

O=C(N[C@H]1CC[C@@H](CCn2cc(-c3ccccc3)nn2)O[C@@H]1CO)c1cnccn1
inactive: [1] | [2] | [3] | [4]

CNC[C@@H]1OCCCC[C@H](C)Oc2ccc(NC(=O)c3ccccc3)cc2C(=O)N([C@@H](C)CO)C[C@@H]1C
inactive: [1] | [2] | [3] | [4]

C[C@H](CO)N1C[C@H](C)[C@H](CN(C)C(=O)Nc2cccc3ccccc23)Oc2ccc(NC(=O)Nc3ccccc3)cc2C1=O
inactive: [1] | [2] | [3] | [4]

CO[C@@H]1CN(C)C(=O)c2cc(NC(=O)Nc3cccc(F)c3)ccc2OC[C@H](C)N(C)C[C@@H]1C
inactive: [1] | [2] | [3] | [4]

CCCNC(=O)N(C)C[C@H]1Oc2ncc(C#CC3CCCCC3)cc2C(=O)N([C@@H](C)CO)C[C@@H]1C
inactive: [1] | [2] | [3] | [4]

CO[C@H]1CN(C)C(=O)c2cc(NS(=O)(=O)c3ccc(C)cc3)ccc2OC[C@@H](C)N(C(=O)NC(C)C)C[C@@H]1C
inactive: [1] | [2] | [3] | [4]

COc1ccccc1CNC(=O)C[C@@H]1C[C@H]2c3cc(NC(=O)Nc4ccccc4F)ccc3O[C@H]2[C@@H](CO)O1
inactive: [1] | [2] | [3] | [4]

Cc1ccc(OCC(=O)NCc2ccccc2)cc1
inactive: [1] | [2] | [3] | [4]

CO[C@H]1CN(C)C(=O)c2cc(NS(=O)(=O)CC(F)(F)F)ccc2OC[C@H](C)N(Cc2cccnc2)C[C@@H]1C
inactive: [1] | [2] | [3] | [4]

O=C(NC[C@H]1[C@@H](c2ccccc2)[C@@H](CO)N1C(=O)C1CCC1)NC1CCCC1
inactive: [1] | [2] | [3] | [4]

C[C@@H]1CN([C@@H](C)CO)C(=O)c2cc(NC(=O)Nc3ccc4c(c3)OCO4)ccc2O[C@H]1CN(C)Cc1ccc(Oc2ccccc2)cc1
inactive: [1] | [2] | [3] | [4]

COc1ccc(NC(=O)Nc2ccc3c(c2)C(=O)N([C@H](C)CO)C[C@@H](C)[C@H](CN(C)S(=O)(=O)c2ccc(Cl)cc2)OCCCC[C@@H](C)O3)cc1
inactive: [1] | [2] | [3] | [4]

Cc1ccc(S(=O)(=O)N(CC(=O)NCCSC2CCCCC2)c2ccccc2F)cc1
inactive: [1] | [2] | [3] | [4]

O=C(C[C@H]1CC[C@H]2[C@@H](COC[C@@H](O)CN2C(=O)Nc2ccc(Cl)cc2)O1)N1CCCCC1
inactive: [1] | [2] | [3] | [4]

CC(=O)NC[C@@H]1[C@@H](c2ccc(C3=CCCC3)cc2)[C@@H](CO)N1C(=O)NC(C)C
inactive: [1] | [2] | [3] | [4]

CCNC(=O)Nc1ccc2c(c1)C(=O)N(C)[C@H]1CC[C@H](CC(=O)N[C@@H](C)c3ccccc3)O[C@H]1CO2
inactive: [1] | [2] | [3] | [4]

CO[C@@H]1CC[C@@H]2CCOc3c(C#N)cccc3C(=O)N(C)C[C@H](c3ccccc3)CC(=O)N(C)C[C@@H]1O2
inactive: [1] | [2] | [3] | [4]

O=C(C[C@H]1CC[C@H]2[C@@H](COC[C@@H](O)CN2S(=O)(=O)c2ccc(Oc3ccccc3)cc2)O1)NC1CCC1
inactive: [1] | [2] | [3] | [4]

O=C(Nc1ccc(F)cc1)N1C[C@@H]2[C@H](c3ccccc31)[C@H](CO)N2Cc1cocn1
inactive: [1] | [2] | [3] | [4]

COc1ccc(NC(=O)N(C)C[C@@H]2OCCCC[C@H](C)Oc3ccc(NC(=O)Nc4ccc5c(c4)OCO5)cc3C(=O)N([C@H](C)CO)C[C@@H]2C)cc1
inactive: [1] | [2] | [3] | [4]

CCS(=O)(=O)NCC[C@H]1CC[C@H](NS(=O)(=O)c2cccc(F)c2)[C@H](CO)O1
inactive: [1] | [2] | [3] | [4]

O=C(C[C@H]1C=C[C@H](NC(=O)Nc2cc(F)ccc2F)[C@@H](CO)O1)NCCCN1CCOCC1
inactive: [1] | [2] | [3] | [4]

COCCNC(=O)C[C@@H]1CC[C@H]2[C@@H](COC[C@H](O)CN2Cc2cccc(-c3ccncc3)c2)O1
inactive: [1] | [2] | [3] | [4]

CC(C)NC(=O)Nc1ccc2c(c1)CC(=O)N([C@@H](C)CO)C[C@H](C)[C@H](CN(C)Cc1ccc3c(c1)OCO3)O2
inactive: [1] | [2] | [3] | [4]

C[C@@H]1CN([C@@H](C)CO)C(=O)CCCn2cc(nn2)CO[C@@H]1CN(C)C(=O)NC1CCCC1
inactive: [1] | [2] | [3] | [4]

Cc1noc(C)c1S(=O)(=O)N(C)C[C@@H]1OCCCC[C@@H](C)Oc2ccc(NC(=O)CCCCCC(=O)Nc3ccccc3N)cc2C(=O)N([C@H](C)CO)C[C@@H]1C
inactive: [1] | [2] | [3] | [4]

CCCNC(=O)C[C@@H]1CC[C@H]2[C@@H](COC[C@H](O)CN2Cc2ccccc2F)O1
inactive: [1] | [2] | [3] | [4]

COc1ccc(OC(C)C(=O)NC(C)c2ccccc2)cc1 (stereo unspecified)
inactive: [1] | [2] | [3] | [4]

CCC(=O)N1[C@H](CO)[C@H](c2ccccc2)[C@H]1CN(CC)C(=O)c1cccc(F)c1
inactive: [1] | [2] | [3] | [4]

Cc1ccc(NC(=O)C2(C)CCN2C(=O)CC2CCCC2)cc1 (stereo unspecified)
inactive: [1] | [2] | [3] | [4]

CCC(=O)N1[C@H](CO)[C@H](c2ccccc2)[C@@H]1CN(CC)C(=O)c1cccc(F)c1
inactive: [1] | [2] | [3] | [4]

C[C@@H]1CCCCO[C@@H](CN(C)S(=O)(=O)c2cccs2)[C@H](C)CN([C@@H](C)CO)C(=O)c2cc(NC(=O)CCC(F)(F)F)ccc2O1
inactive: [1] | [2] | [3] | [4]

Cc1cc(C)c(N2CCCC2C(=O)Nc2cccc(C(F)(F)F)c2)c(C)c1 (stereo unspecified)
inactive: [1] | [2] | [3] | [4]

COc1ccccc1CNC(=O)C[C@@H]1C[C@@H]2c3cc(NC(=O)Nc4ccccc4F)ccc3O[C@@H]2[C@H](CO)O1
inactive: [1] | [2] | [3] | [4]

Cc1noc(C)c1S(=O)(=O)N(C)C[C@@H]1Oc2c(NC(=O)c3cnccn3)cccc2C(=O)N([C@@H](C)CO)C[C@@H]1C
inactive: [1] | [2] | [3] | [4]

CC(C)c1ccc(S(=O)(=O)N2CCN(CC(=O)Nc3ccc4c(c3)OCO4)CC2)cc1
inactive: [1] | [2] | [3] | [4]

O=C(O)C[C@@H]1CC[C@@H]2[C@H](COC[C@H](O)CN2S(=O)(=O)c2ccc(F)cc2)O1
inactive: [1] | [2] | [3] | [4]

CCCC(=O)N1CCCC1(C)C(=O)Nc1ccc(C)c(C)c1 (stereo unspecified)
inactive: [1] | [2] | [3] | [4]

CNC[C@@H]1Oc2cc(Br)ccc2S(=O)(=O)N([C@H](C)CO)C[C@H]1C
inactive: [1] | [2] | [3] | [4]

N#Cc1ccc(-c2ccc3c(c2)[C@@H]2[C@@H](CCN2C(=O)Cc2ccccc2)[C@@H](CO)N3)cc1
inactive: [1] | [2] | [3] | [4]

CCCNC(=O)N1C[C@@H](O)COC[C@H]2O[C@H](CC(=O)N3CCN(C)CC3)CC[C@@H]21
inactive: [1] | [2] | [3] | [4]

O=C(c1cc(Br)ccc1Cl)N1CCN(c2ccccn2)CC1
inactive: [1] | [2] | [3] | [4]
